Results filed as inconclusive are left out. Calls of active or inactive are those of the source. Unless noted, calls follow the shape of the dose curve; as a rule, active = well fitted curve in the direction sought with a large enough effect in the repeat runs; inconclusive = weak or mixed curves; inactive = no such curve, though single readings can be large; an effect the other way counts as inactive or inconclusive.
Assays:
[1] = target: Thyrotropin receptor (Homo sapiens) (UniProt P16473); test: qHTS assay to identify small molecule antagonists of the thyroid stimulating hormone receptor (TSHR) signaling pathway (AID 1259385; calls by dose curve; also: nearly all actives have a fitted effect of over 20% in size)
Chain of Thyrotropin receptor (Homo sapiens) (P16473 whole entry, looked up): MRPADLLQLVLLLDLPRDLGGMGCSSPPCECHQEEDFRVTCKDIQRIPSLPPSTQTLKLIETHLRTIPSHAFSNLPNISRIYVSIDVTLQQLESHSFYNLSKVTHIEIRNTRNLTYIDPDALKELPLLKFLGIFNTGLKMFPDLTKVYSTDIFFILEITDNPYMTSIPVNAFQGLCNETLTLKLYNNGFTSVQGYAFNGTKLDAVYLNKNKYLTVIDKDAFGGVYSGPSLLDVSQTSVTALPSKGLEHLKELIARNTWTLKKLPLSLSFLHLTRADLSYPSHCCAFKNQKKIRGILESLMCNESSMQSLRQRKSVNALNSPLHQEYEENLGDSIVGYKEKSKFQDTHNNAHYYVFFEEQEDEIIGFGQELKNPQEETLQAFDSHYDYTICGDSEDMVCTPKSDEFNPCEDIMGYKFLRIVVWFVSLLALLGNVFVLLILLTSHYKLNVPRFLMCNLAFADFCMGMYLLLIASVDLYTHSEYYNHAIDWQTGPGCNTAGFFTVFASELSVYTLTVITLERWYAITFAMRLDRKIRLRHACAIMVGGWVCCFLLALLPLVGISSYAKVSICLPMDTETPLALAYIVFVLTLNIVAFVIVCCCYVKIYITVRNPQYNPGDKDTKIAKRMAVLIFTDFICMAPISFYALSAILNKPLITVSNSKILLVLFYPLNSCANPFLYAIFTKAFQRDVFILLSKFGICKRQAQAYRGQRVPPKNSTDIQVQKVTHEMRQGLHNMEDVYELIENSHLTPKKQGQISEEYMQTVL
How it was run: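 Antagonist mode: compound-treated TSHR-expressing HEK293 cells were stimulated with 1.5 ng/mL TSH (final) in presence of Ro20-1724 for 30 min at RT. HTRF cAMP detection after 1 h; each compound tested at 15 concentrations, triplicate.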

[2] = qHTS assay to identify small molecule agonists of the estrogen receptor alpha (ER-alpha) signaling pathway in the presence of an antagonist - cell viability counter screen (AID 1259386);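 also: series mostly up to about 92 µM; cells exposed to compounds for 22 h at 37 °C before the viability read; nearly all actives have a fitted effect of over 30% in size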
How it was run: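 The test measures whether compounds kill ER-alpha reporter cells (VM7Luc4E2) under antagonist co-treatment (ICI-182,780, 10.0nM). Fluorescence from CellTiter-Fluor is read after a 22hr exposure.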

[3] = target: Progesterone receptor (Homo sapiens) (UniProt P06401); test: qHTS assay to identify small molecule agonists of the progesterone receptor (PR) signaling pathway (AID 1346784; calls by dose curve; also: nearly all actives have a fitted effect of over 30% in size)
Chain of Progesterone receptor (Homo sapiens) (P06401 whole entry, looked up): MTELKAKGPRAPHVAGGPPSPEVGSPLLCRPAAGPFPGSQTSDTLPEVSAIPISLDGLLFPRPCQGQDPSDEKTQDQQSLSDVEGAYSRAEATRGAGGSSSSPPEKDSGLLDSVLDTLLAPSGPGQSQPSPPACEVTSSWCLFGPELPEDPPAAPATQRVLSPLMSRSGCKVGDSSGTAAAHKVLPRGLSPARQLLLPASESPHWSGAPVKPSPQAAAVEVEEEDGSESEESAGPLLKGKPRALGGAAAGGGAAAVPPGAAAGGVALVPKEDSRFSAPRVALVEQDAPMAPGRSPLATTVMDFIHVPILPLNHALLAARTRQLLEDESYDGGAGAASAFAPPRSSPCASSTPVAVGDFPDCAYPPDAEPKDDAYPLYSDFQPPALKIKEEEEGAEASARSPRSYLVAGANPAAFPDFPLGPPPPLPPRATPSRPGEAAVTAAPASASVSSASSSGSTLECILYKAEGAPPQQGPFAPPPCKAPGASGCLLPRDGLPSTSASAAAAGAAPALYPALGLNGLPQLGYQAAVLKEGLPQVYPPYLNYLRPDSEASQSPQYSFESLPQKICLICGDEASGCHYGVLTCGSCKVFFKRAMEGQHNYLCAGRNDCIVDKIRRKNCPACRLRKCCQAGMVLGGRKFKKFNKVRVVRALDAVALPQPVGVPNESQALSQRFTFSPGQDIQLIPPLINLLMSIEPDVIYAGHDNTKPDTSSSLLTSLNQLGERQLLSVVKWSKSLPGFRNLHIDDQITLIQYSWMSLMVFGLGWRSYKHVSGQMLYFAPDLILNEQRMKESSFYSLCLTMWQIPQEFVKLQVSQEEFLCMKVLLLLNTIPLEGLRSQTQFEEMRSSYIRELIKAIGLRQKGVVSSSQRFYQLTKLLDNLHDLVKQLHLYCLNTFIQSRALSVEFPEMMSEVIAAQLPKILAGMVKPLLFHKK
How it was run: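 HEK 293T PR-UAS-bla reporter cells, 2% charcoal-stripped FBS; 6 hr settle at 37C/5% CO2, compound (DMSO) 16 hr, LiveBLAzer B/G FRET substrate 2 hr RT, fluorescence intensity read.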

[4] = target: Progesterone receptor (Homo sapiens) (UniProt P06401); test: qHTS assay to identify small molecule antagonists of the progesterone receptor (PR) signaling pathway (AID 1346795; active = well fitted inhibition curve with a large enough effect in the signal ratio in the repeat runs, not every such curve was filed as active; the % refers to the signal ratio)
How it was run: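 Beta-lactamase reporter, HEK293T PR-UAS-bla line; 2% charcoal-stripped FBS; 6 hr pre-incubation, 37C/5% CO2. Compound + R5020 1 nM final, 16 hr. LiveBLAzer B/G FRET substrate, 2 hr RT; fluorescence intensity read.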

[5] = qHTS assay to identify small molecule antagonists of the progesterone receptor (PR) signaling pathway - cell viability counter screen (AID 1346798); also: series mostly up to about 92 µM; nearly all actives have a fitted effect of over 50% in size
How it was run: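 Luminescence readout (CellTiter-Glo, 30 min, RT) of viability in PR-UAS-bla HEK293T cells exposed to compound and R5020 agonist for 16 hr at 37C, 5% CO2; run in the same wells as the beta-lactamase reporter read.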

[6] = qHTS assay to identify small molecule agonists of the progesterone receptor (PR) signaling pathway - cell viability counter screen (AID 1346799; calls by dose curve; also: nearly all actives have a fitted effect of over 45% in size)
How it was run: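 HEK293T PR-UAS-bla, 3,000 cells/well, 2% charcoal-stripped FBS; 6 h settle, compound 16 h at 37C/5% CO2; LiveBLAzer 2 h RT, then CellTiter-Glo 30 min RT, luminescence read.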

[7] = qHTS assay to identify small molecule antagonists of the TGF-beta/Smad signaling pathway - cell viability counter screen (AID 1346824); also: nearly all actives have a fitted effect of over 50% in size
How it was run: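 Cytotoxicity counter-screen run in the same wells as the beta-lactamase Smad reporter read: CellTiter-Glo luminescence after 30 min at room temperature. HEK 293T SBE-bla cells had 5 hr compound exposure at 37 C with TGF-beta1 (0.25 ng/mL stock).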

[8] = qHTS assay to identify small molecule agonists of the TGF-beta/Smad signaling pathway - cell viability counter screen (AID 1346829); also: top concentration of the series differs between compounds; nearly all actives have a fitted effect of over 45% in size
How it was run: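 Compound-treated SBE-bla HEK 293T cells (5 hr, 37 C) were assessed for viability with CellTiter-Glo in parallel with the reporter read.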

[9] = qHTS assay to identify small molecule agonists of the TGF-beta/Smad signaling pathway (AID 1346859; active = well fitted activation curve with a large enough effect in the signal ratio in the repeat runs, not every such curve was filed as active; the % refers to the signal ratio; also: series mostly up to about 77 µM)
How it was run: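 Read-out: fluorescence at 460 and 530 nm (405 nm excitation) after a 2 hr room-temperature incubation with beta-lactamase FRET substrate. SBE-bla HEK 293T cells had been treated with test compounds for 5 hr at 37 C.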

[10] = Human pregnane X receptor (PXR) small molecule agonists, qHTS cell viability counter screen (AID 1346977); also: nearly all actives have a fitted effect of over 50% in size
How it was run: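 Fluorescence read-out (CellTiter-Fluor) of viability in PXR-Luc HepG2 cells, multiplexed with the luciferase agonist read. Compounds in DMSO added after 5hr plating; 24hr total exposure at 37C, 5% CO2.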

[11] = Caspase-3/7 induction in HepG2 cells by small molecules, qHTS assay (AID 1346978); also: nearly all actives have a fitted effect of over 15% in size
How it was run: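 Caspase-3/7 induction was measured by Caspase-Glo 3/7 luminescence (30 min, room temperature) after a 17 hr compound exposure of wild-type HepG2 cells seeded at 2,000 per well and pre-incubated 5 hr.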

[12] = Caspase-3/7 induction in CHO-K1 cells by small molecules, qHTS cell viability counter screen (AID 1346979); also: nearly all actives have a fitted effect of over 35% in size
How it was run: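 CHO-K1 wt, 1,500 cells/well; 5hr pre-incubation 37C/5% CO2; compound pin transfer (DMSO); 16hr exposure; CellTiter-Fluor added, 1hr, fluorescence read.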

[13] = Caspase-3/7 induction in CHO-K1 cells by small molecules, qHTS assay (AID 1346980); also: nearly all actives have a fitted effect of over 15% in size
How it was run: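 Luminescent Caspase-Glo 3/7 read (30min, room temperature) quantified apoptosis induction. Cells were wild-type CHO-K1, treated with compound for 17hr at 37 C and 5% CO2.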

[14] = Caspase-3/7 induction in HepG2 cells by small molecules, qHTS cell viability counter screen (AID 1346981); also: series mostly up to about 92 µM; nearly all actives have a fitted effect of over 30% in size
How it was run: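 Treatment of HepG2 cells with DMSO-delivered compounds ran 16 hr at 37 C following a 5-hr pre-incubation of 2,000 cells/well. CellTiter-Fluor fluorescence, read after 1 hr, served as the viability measure in a qHTS format.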

[15] = target: Nuclear receptor subfamily 1 group I member 2 (Homo sapiens) (UniProt O75469); test: Human pregnane X receptor (PXR) small molecule agonists, qHTS assay (AID 1346982); also: nearly all actives have a fitted effect of over 35% in size
Chain of Nuclear receptor subfamily 1 group I member 2 (Homo sapiens) (O75469 whole entry, looked up): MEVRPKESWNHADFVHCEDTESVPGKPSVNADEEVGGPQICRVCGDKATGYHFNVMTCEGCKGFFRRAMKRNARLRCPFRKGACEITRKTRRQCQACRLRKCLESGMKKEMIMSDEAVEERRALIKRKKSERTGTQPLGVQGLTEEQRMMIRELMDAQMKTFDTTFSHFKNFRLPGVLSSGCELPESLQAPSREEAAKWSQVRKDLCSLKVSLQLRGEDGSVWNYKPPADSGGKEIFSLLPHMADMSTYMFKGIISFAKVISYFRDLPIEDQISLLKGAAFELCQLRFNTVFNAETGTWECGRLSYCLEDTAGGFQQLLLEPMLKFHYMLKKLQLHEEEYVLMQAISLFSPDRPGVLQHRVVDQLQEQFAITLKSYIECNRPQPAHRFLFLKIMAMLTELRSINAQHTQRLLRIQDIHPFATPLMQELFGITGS
How it was run: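 Stable HepG2 line reporting PXR-mediated CYP3A4 expression via luciferase. Treatment: 24 hr with compounds in DMSO at 37 C. Detection: ONE-Glo luminescence.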

[16] = target: Thyrotropin-releasing hormone receptor (Homo sapiens) (UniProt P34981); test: qHTS assay to identify small molecule antagonists of the thyrotropin-releasing hormone receptor (TRHR) signaling pathway (AID 1346877; active = well fitted inhibition curve with a large enough effect in the repeat runs, not every such curve was filed as active; also: series mostly up to about 51 µM)
Chain of Thyrotropin-releasing hormone receptor (Homo sapiens) (P34981 whole entry, looked up): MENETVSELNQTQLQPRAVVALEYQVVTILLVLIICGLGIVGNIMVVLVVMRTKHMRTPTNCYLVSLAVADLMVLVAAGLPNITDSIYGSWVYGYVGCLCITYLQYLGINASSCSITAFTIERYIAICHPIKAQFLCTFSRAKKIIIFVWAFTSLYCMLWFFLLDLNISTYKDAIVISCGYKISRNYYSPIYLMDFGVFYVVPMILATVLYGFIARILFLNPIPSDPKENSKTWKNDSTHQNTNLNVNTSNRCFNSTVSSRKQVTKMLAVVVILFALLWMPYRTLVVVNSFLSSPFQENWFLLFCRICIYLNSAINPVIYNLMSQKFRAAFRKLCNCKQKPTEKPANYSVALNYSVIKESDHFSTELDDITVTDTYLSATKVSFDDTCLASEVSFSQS
How it was run: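 Overnight-plated (18 h, 37 °C) HEK293 cells expressing TRHR were dye-loaded 2 h, treated with compound, then stimulated with TRH at 1 nM final. Fluorescence intensity was captured every second for 3 min.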

[17] = target: Thyrotropin-releasing hormone receptor (Homo sapiens) (UniProt P34981); test: qHTS assay to identify small molecule agonists of the thyrotropin-releasing hormone receptor (TRHR) signaling pathway (AID 1346891; calls by dose curve;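 also: HEK293 cells expressing TRHR with calcium dye readout; series mostly up to about 58 µM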)
How it was run: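 HEK293/TRHR cells, 1500 per well, 18 h 37 °C; Ca dye 2 h 37 °C; pin-tool compound addition (agonist mode); kinetic fluorescence 3 min, 1 s reads; 15 concentrations, triplicate.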

Measured: Potency

COc1ccc(C)cc1
not listed: [16] | [17]
inactive: all other assays above

CCCCCCC(CO)CCCC (stereo not drawn)
not listed: [12]
inactive: all other assays above

CCCCOC(=O)CCCCC(=O)OCCCC
not listed: [12]
inactive: all other assays above

O=C(O)/C=C/c1ccc(O)c(O)c1
inactive: all assays above

CCC(CO)(CO)CO
inactive: all assays above

CCCCCCCC(=O)OCCCCCC
inactive: all assays above

Cc1ccc(NC(=O)N(C)C)cc1NC(=O)N(C)C
not listed: [14] | [15]
inactive: all other assays above

CC(C)(O)CCc1ccccc1
not listed: [16] | [17]
inactive: all other assays above

From PubChem BioAssay (Tox21)
